Measured values taken from PubChem BioAssay (NCI).
About 79,000 compounds went through this panel and 15% of them were active in at least one assay; those are over-represented in the sample as a whole. Calls of active or inactive are those of the source. Rule as the data show it: active = growth inhibition above about 70%; inactive = the rest.

Experiments:
[1] = NCI Yeast Anticancer Drug Screen. Data for the rad52 strain (AID 147);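 also: 0% = growth of vehicle-treated control cultures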; conditions: S. cerevisiae rad52 mutant growth inhibition, stronger effect = higher value
Summary of the method: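 Measured: yeast growth inhibition. System: strain with a defined DNA damage repair alteration. Reference: vehicle-treated control cultures.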

[2] = NCI Yeast Anticancer Drug Screen. Data for the wt1 strain (AID 149);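 also: 0% = growth of vehicle-treated wt1 cultures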; conditions: S. cerevisiae wt1 strain (SPY 50644) growth inhibition, stronger effect = higher value
Summary of the method: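 wt1 strain grown with compound or vehicle; inhibition taken from the growth difference.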

[3] = NCI Yeast Anticancer Drug Screen. Data for the rad50EPP+ strain (AID 151);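 also: 0% = growth of vehicle-treated control cultures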; conditions: S. cerevisiae rad50 mutant strain, stronger effect = higher value
Summary of the method: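 One strain with a rad50 alteration (rad50EPP+) was compound-treated, its growth then compared to that of vehicle controls.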

[4] = NCI Yeast Anticancer Drug Screen. Data for the rad50 strain (AID 155);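 also: 0% = growth of vehicle-only cultures of the same strain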; conditions: S. cerevisiae rad50 strain growth inhibition, stronger effect = higher value
Summary of the method: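 DNA repair mutant yeast, compound exposure, growth read-out; inhibition is taken relative to vehicle.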

[5] = NCI Yeast Anticancer Drug Screen. Data for the mec2-1 strain (AID 157); conditions: S. cerevisiae mec2-1 strain, stronger effect = higher value
Summary of the method: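 Test agents were screened against the mec2-1 yeast strain, with defined DNA repair or cell cycle alteration. Growth was scored as inhibition against vehicle-only controls.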

[6] = NCI Yeast Anticancer Drug Screen. Data for the rad14 strain (AID 159);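 also: 0% = growth of vehicle-treated control cultures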; conditions: S. cerevisiae rad14 strain growth inhibition, stronger effect = higher value
Summary of the method: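 DNA repair-defective yeast, compound-exposed; % growth inhibition derived by comparison with vehicle-treated controls.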

[7] = NCI Yeast Anticancer Drug Screen. Data for the sgs1 mgt1 strain (AID 161);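 also: 0% = growth of cultures given vehicle only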; conditions: S. cerevisiae sgs1 mgt1 strain, stronger effect = higher value
Summary of the method: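 Genetically altered yeast, compound exposure, growth inhibition relative to vehicle.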

[8] = NCI Yeast Anticancer Drug Screen. Data for the CLN2oe strain (AID 163);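 also: 0% = growth of vehicle-only control cultures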; conditions: S. cerevisiae CLN2oe strain, stronger effect = higher value
Summary of the method: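 Here, growth inhibition in a cell-cycle-altered yeast strain after compound exposure was quantified against vehicle control growth.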

[9] = NCI Yeast Anticancer Drug Screen. Data for the cln2 rad14 strain (AID 165);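 also: 0% = growth equal to vehicle treated cultures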; conditions: S. cerevisiae cln2 rad14 strain, stronger effect = higher value
Summary of the method: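 Growth of compound-exposed yeast (cln2 rad14 genotype) measured and expressed as inhibition relative to vehicle.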

[10] = NCI Yeast Anticancer Drug Screen. Data for the bub3 strain (AID 167); conditions: S. cerevisiae bub3 mutant strain, stronger effect = higher value
Summary of the method: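 In this screen, a yeast mutant lacking normal mitotic checkpoint function is challenged with compound. Relative growth versus vehicle gives the inhibition value.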

[11] = NCI Yeast Anticancer Drug Screen. Data for the wt2 strain (AID 169);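 also: 0% = growth of vehicle-treated yeast cultures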; conditions: S. cerevisiae wt2 strain growth inhibition, stronger effect = higher value
Summary of the method: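 Genetically defined yeast strains from a DNA-repair/cell-cycle panel were used. Compound-exposed yeast growth was measured, and the inhibition was calculated relative to vehicle treatment.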

[12] = NCI Yeast Anticancer Drug Screen. Data for the mlh1 strain (AID 171);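 also: 0% = growth of vehicle-treated control cultures of the same strain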; conditions: S. cerevisiae mlh1 strain growth inhibition, stronger effect = higher value
Summary of the method: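 Here the genetically defined yeast mutant is grown with each compound, and the extent to which its growth falls below that of vehicle-exposed cells is reported.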

[13] = NCI Yeast Anticancer Drug Screen. Data for the sgs1 strain (AID 173);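 also: 0% = growth of vehicle-only control cultures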; conditions: S. cerevisiae sgs1 mutant, stronger effect = higher value
Summary of the method: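 Relative growth inhibition, referenced to vehicle, was determined in a yeast strain with a defined alteration affecting DNA damage repair or cell cycle control after compound exposure.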

[14] = NCI Yeast Anticancer Drug Screen. Data for the mlh1 rad18 strain (AID 175); conditions: S. cerevisiae mlh1 rad18 strain growth inhibition, stronger effect = higher value
Summary of the method: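 In this whole-cell yeast screen, a strain with altered DNA damage repair is challenged with compound, and its growth is measured against matched vehicle-treated controls.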

[15] = NCI Yeast Anticancer Drug Screen. Data for the rad18 strain (AID 177); conditions: S. cerevisiae rad18 mutant growth inhibition, stronger effect = higher value
Summary of the method: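 Screen uses a yeast strain with a defined lesion in DNA damage repair; compound effect is read as loss of growth compared to untreated vehicle cultures.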

[16] = at 5.0 µM (retest, dose inferred, filed as 0.5)
[17] = at 50.0 µM (retest, dose inferred, filed as 5.0)

Measured: growth inhibition

CC1OC(OC2CCCc3c(O)c4c(c(O)c32)C(=O)c2ccccc2C4=O)CC(N)C1O (stereo unspecified)
inactive: [1]; at 1.2 µM 3% | [1]; at 3.7 µM 46% | [2]; at 1.2 µM 1% | [2]; at 3.7 µM 12% | [2]; at 11.0 µM 35% | [3]; at 1.2 µM 10% | [3]; at 3.7 µM 30% | [4]; at 1.2 µM -49% | [4]; at 3.7 µM 41% | [4]; [16] 60% | [5]; at 1.2 µM 0% | [5]; at 3.7 µM -2% | [5]; [16] 8% | [5]; at 11.0 µM 4% | [5]; at 50.0 µM 53% | [6]; at 1.2 µM 2% | [6]; at 3.7 µM 12% | [6]; at 11.0 µM 55% | [7]; [16] 14% | [8]; at 1.2 µM 2% | [8]; at 3.7 µM -1% | [8]; at 11.0 µM 2% | [9]; [16] -3% | [9]; at 50.0 µM 43.9% | [10]; at 1.2 µM -4% | [10]; at 3.7 µM -5% | [10]; [16] 2% | [10]; at 11.0 µM -7% | [10]; at 50.0 µM 52.8% | [11]; at 1.2 µM 4% | [11]; at 3.7 µM 9% | [11]; at 11.0 µM 61% | [12]; at 1.2 µM -11% | [12]; at 3.7 µM -6% | [12]; at 11.0 µM 16% | [13]; at 1.2 µM -12% | [13]; at 3.7 µM -7% | [13]; at 11.0 µM 34% | [14]; [16] 12% | [14]; at 50.0 µM 66.2% | [15]; at 1.2 µM -8% | [15]; at 3.7 µM 0% | [15]; at 11.0 µM 8%
active: [1]; at 11.0 µM 94% | [1]; at 33.0 µM 98% | [1]; at 100.0 µM 99% | [2]; at 33.0 µM 92% | [2]; at 100.0 µM 99% | [3]; at 11.0 µM 73% | [3]; at 33.0 µM 97% | [3]; at 100.0 µM 98% | [4]; at 11.0 µM 95% | [4]; at 33.0 µM 99% | [4]; [17] 98% | [4]; at 50.0 µM 80.7% | [4]; at 100.0 µM 98% | [5]; at 33.0 µM 82% | [5]; [17] 99% | [5]; at 100.0 µM 99% | [6]; at 33.0 µM 99% | [6]; at 100.0 µM 99% | [7]; [17] 98% | [7]; at 50.0 µM 70.5% | [8]; at 33.0 µM 84% | [8]; at 100.0 µM 98% | [9]; [17] 98% | [10]; at 33.0 µM 89% | [10]; [17] 98% | [10]; at 100.0 µM 98% | [11]; at 33.0 µM 97% | [11]; at 100.0 µM 99% | [12]; at 33.0 µM 94% | [12]; at 100.0 µM 99% | [13]; at 33.0 µM 97% | [13]; at 100.0 µM 99% | [14]; [17] 99% | [15]; at 33.0 µM 90% | [15]; at 100.0 µM 99%

Clc1nc(C(Cl)Cl)nc2sc3c(c12)CCCC3
active: [4]; [17] 88% | [4]; at 50.0 µM 98.2% | [5]; [17] 80% | [5]; at 50.0 µM 89.3% | [7]; at 50.0 µM 97.7% | [9]; [17] 81% | [9]; at 50.0 µM 78.2% | [10]; [17] 96% | [10]; at 50.0 µM 92.1% | [11]; at 100.0 µM 73% | [13]; at 100.0 µM 78% | [14]; [17] 74% | [14]; at 50.0 µM 96.3%
inactive: [1]; at 1.2 µM 10% | [1]; at 3.7 µM 11% | [1]; at 11.0 µM 14% | [1]; at 33.0 µM 26% | [1]; at 100.0 µM 54% | [2]; at 1.2 µM 2% | [2]; at 3.7 µM 4% | [2]; at 11.0 µM 5% | [2]; at 33.0 µM 21% | [2]; at 100.0 µM 56% | [3]; at 1.2 µM 1% | [3]; at 3.7 µM 0% | [3]; at 11.0 µM 1% | [3]; at 33.0 µM 0% | [3]; at 100.0 µM -2% | [4]; at 1.2 µM 6% | [4]; at 3.7 µM -1% | [4]; [16] 28% | [4]; at 11.0 µM 1% | [4]; at 33.0 µM 31% | [4]; at 100.0 µM 53% | [5]; at 1.2 µM 11% | [5]; at 3.7 µM 9% | [5]; [16] 5% | [5]; at 11.0 µM 15% | [5]; at 33.0 µM 39% | [5]; at 100.0 µM 66% | [6]; at 1.2 µM 6% | [6]; at 3.7 µM 2% | [6]; at 11.0 µM 9% | [6]; at 33.0 µM 33% | [6]; at 100.0 µM 69% | [7]; [16] 5% | [7]; [17] 26% | [8]; at 1.2 µM 7% | [8]; at 3.7 µM 9% | [8]; at 11.0 µM 12% | [8]; at 33.0 µM 46% | [8]; at 100.0 µM 63% | [9]; [16] 32% | [10]; at 1.2 µM 5% | [10]; at 3.7 µM 3% | [10]; [16] 0% | [10]; at 11.0 µM 8% | [10]; at 33.0 µM 27% | [10]; at 100.0 µM 43% | [11]; at 1.2 µM 3% | [11]; at 3.7 µM 3% | [11]; at 11.0 µM 6% | [11]; at 33.0 µM 36% | [12]; at 1.2 µM 4% | [12]; at 3.7 µM 4% | [12]; at 11.0 µM 7% | [12]; at 33.0 µM 29% | [12]; at 100.0 µM 51% | [13]; at 1.2 µM 7% | [13]; at 3.7 µM 7% | [13]; at 11.0 µM 10% | [13]; at 33.0 µM 51% | [14]; [16] -1% | [15]; at 1.2 µM 12% | [15]; at 3.7 µM 13% | [15]; at 11.0 µM 21% | [15]; at 33.0 µM 35% | [15]; at 100.0 µM 58%
